Shown are actives, neighbours in structure and some others; about 3% of the full set was active somewhere.
mTORC1 inh: mTORC1 pathway inhibition measured by phospho-rpS6. Tsc2-/- p53-/- MEF, phospho-rpS6 immunofluorescence/PI, 24 h. Potency, µM (top dose mostly 38.3 µM), for the others: top-dose activity change, negative = inhibition, actives largely listed as inhibitors. actives 0.78% (n = 44,000). AID 493208;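 further: potency means the concentration at half of the fitted maximal effect; plate controls were DMSO for no effect and rapamycin for full effect; nearly all actives have a fitted effect of over 50% in size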
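Readout is phospho-S6 Alexa 488 signal normalized to PI per well, reported as % active cells with thresholds set from rapamycin (7.5 nM) and DMSO controls. Cells: Tsc2-/-, p53-/- MEFs, 24 hrs compound at 37 C; PI cell number serves as viability.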
SKOV3 invasion: inhibitors of ovarian cancer cell adhesion and invasion in omental model; SKOV3ip1-GFP adhesion/invasion on 3D omental model, fluorescence; Potency, µM (highest dose often 45.8 µM), inactives show top-dose activity change, negative = inhibition, most hits filed as inhibitors; actives 0.1% (n = 46,000); AID 1963576;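 further: potency means the concentration at half of the fitted maximal effect; plate controls were DMSO wells for no effect and tomatine positive control wells for full effect; nearly all actives have a fitted effect of over 65% in size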
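A 3D layer of primary human omental fibroblasts, mesothelial cells, fibronectin and collagen I, grown 48 hr, received SKOV3ip1-GFP cells in serum-free medium plus compounds at 0.36-46 umol/L. After 2 hr RT and 16 hr 37 C, fixed adherent GFP cells were counted; normalized to DMSO and tomatine.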
p53null 39C kill: p53 null cell cytotoxicity, nonpermissive temperature; H1299 p53-null (neo) cells, 39C, ATPlite viability, 24 h; Potency, µM (series often up to 46.1 µM), without a hit: at the highest dose activity, negative = cell killing, most hits filed as cytotoxic; actives 0.97% (n = 55,000); AID 904;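 further: potency means the concentration at half of the fitted maximal effect; 0% = DMSO only and -100% = full killing by 100 µM tamoxifen; nearly all actives have a fitted effect of over 50% in size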
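Cells seeded at 600/well, 37C overnight. Compound added (up to 46 uM), plates shifted to 39C for 24 hr. ATPlite added, luminescence read after 20 min at room temperature.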
S16 viability: S16 Schwann cell cytotoxicity. S16 Pmp22-F2sN Schwann cells viability, CellTiter-Glo, 24 h. Potency, µM (highest dose often 57.5 µM), without a hit: at the top dose activity change, negative = cytotoxicity, hits mostly cytotoxic. actives 0.48% (n = 43,000). AID 1508642; further: potency means the concentration at half of the fitted maximal effect; on the % scale 0 is the no-effect control and ±100 the full control effect; nearly all actives have a fitted effect of over 65% in size
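Used to flag compounds lowering reporter output through toxicity, this quantitative HTS measures ATP-based CellTiter-Glo luminescence in S16 Pmp22-F2sN Schwann cells after 24 h compound exposure at 37C.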
PMP22 txn prim: PMP22 gene transcription modulation; actives 2% (n = 43,000); S16 Pmp22-F2sN Schwann cells, FLuc/NLuc coincidence luminescence, 24 h; Potency, µM (titrated, usually from 57.5 µM), inactives show at the highest dose activity change, negative = inhibition, actives largely listed as inhibitors; active means clear falling dose curves in both reporters; inconclusive means both reporters move, but less clearly or upward; inactive means either reporter flat; the % is the NLuc reporter signal; further: potency means the concentration at half of the fitted maximal effect; on the % scale 0 is the no-effect control and ±100 the full control effect
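Rat S16 Pmp22-F2sN cells, 500-1,000/well in phenol red-free DMEM + 10% FBS, compound-treated 24 h (37C, 5% CO2). Luminescence: FLuc read, Stop&Glo added, NLuc read.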
p53null 32C tox: kills p53 null cells at the permissive temperature. H1299-neo p53 null cells, ATP luminescence, 24 h, 32C. Potency, µM (top dose mostly 46.1 µM), for inactives: top-dose activity change, negative = cytotoxicity, actives largely listed as cytotoxic. actives 0.62% (n = 55,000);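 further: potency means the concentration at half of the fitted maximal effect; 0% = DMSO only and -100% = full killing by 100 µM tamoxifen; nearly all actives have a fitted effect of over 55% in size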
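H1299-neo (p53-null) cells, 600/well, were pre-incubated overnight at 37C, then exposed to compounds at up to 46 uM for 24 hr at 32C. Viability was measured as ATP content by luminescence, and AC50 values came from Hill fits.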
NLuc sat counter: NanoLuc enzyme inhibition artifact for PMP22 screen | actives 4% (n = 690) | Potency, µM (titrated, usually from 57.5 µM), for inactives: at the top dose activity change, negative = inhibition, actives largely listed as inhibitors | shares compounds with PMP22 txn prim | Secreted NLuc enzyme (filtered S16 cell medium), Nano-Glo luminescence; further: potency means the concentration at half of the fitted maximal effect; on the % scale 0 is the no-effect control and ±100 the full control effect
NLuc Km counter: counter-screen for PMP22 expression modulators: NanoLuc inhibition at Km | shares compounds with PMP22 txn prim | secreted NLuc enzyme, coelenterazine luminescence, Km conditions | Potency, µM (series often up to 57.5 µM), inactives show at the highest dose activity change, negative = inhibition, usual class: inhibitors | actives 5% (n = 690) | AID 1508639; further: potency means the concentration at half of the fitted maximal effect; on the % scale 0 is the no-effect control and ±100 the full control effect
FLuc ctr PMP22: inhibits firefly luciferase, PMP22 counter-screen. 690 tested, under 10 active. shares compounds with PMP22 txn prim. Potency, µM (highest dose often 57.5 µM), for inactives: top-dose activity, negative = inhibition, hits mostly inhibitors. purified P. pyralis FLuc, luminescence, 10 min; further: % of control where 0% means no effect
Target sequence (P08659 whole entry, looked up): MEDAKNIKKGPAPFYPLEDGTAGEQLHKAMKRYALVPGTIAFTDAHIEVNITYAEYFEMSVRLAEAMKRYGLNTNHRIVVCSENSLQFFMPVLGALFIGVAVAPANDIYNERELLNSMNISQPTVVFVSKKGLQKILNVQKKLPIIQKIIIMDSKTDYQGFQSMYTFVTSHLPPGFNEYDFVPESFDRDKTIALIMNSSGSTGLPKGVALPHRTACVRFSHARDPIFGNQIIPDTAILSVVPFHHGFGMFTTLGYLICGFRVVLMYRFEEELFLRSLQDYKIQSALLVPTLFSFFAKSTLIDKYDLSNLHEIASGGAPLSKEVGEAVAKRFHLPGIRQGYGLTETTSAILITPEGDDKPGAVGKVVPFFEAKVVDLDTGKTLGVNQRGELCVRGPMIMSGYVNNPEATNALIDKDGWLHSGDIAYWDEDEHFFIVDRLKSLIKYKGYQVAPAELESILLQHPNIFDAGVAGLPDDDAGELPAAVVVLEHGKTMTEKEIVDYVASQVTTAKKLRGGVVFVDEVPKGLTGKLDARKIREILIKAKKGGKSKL
S16 F2sN tox cnf: confirmation of cytotoxicity in S16 Pmp22-F2sN Schwann cells (luciferase reporters placed in the Pmp22 gene). shares compounds with PMP22 txn prim. S16 Schwann cells viability, CellTiter-Glo ATP luminescence, 24 h. Potency, µM (titrated, usually from 57.5 µM), without a hit: at the top dose activity change, negative = viability loss, hits mostly cytotoxic. actives 7% (n = 690); further: potency means the concentration at half of the fitted maximal effect; on the % scale 0 is the no-effect control and ±100 the full control effect
PMP22 txn conf: PMP22 transcription modulation, confirmatory. shares compounds with PMP22 txn prim. S16 Schwann cells Pmp22-F2sN, dual luciferase, 24 h. Potency, µM (series often up to 57.5 µM), without a hit: at the top dose activity change, negative = inhibition, hits mostly inhibitors. actives 22% (n = 690); active means clear falling dose curves in both reporters; inconclusive means both reporters move, but less clearly or upward; inactive means either reporter flat; the % is the FLuc reporter signal; further: potency means the concentration at half of the fitted maximal effect
PMP22 prot conf: rat PMP22 protein level modulation, confirmatory. S16 Schwann cells Pmp22-HiBiT, luminescence, 48 h. Potency, µM (titrated, usually from 27.9 µM), inactives show at the highest dose activity change, negative = inhibition, actives largely listed as inhibitors. 95 tested, under 10 active. shares compounds with PMP22 txn prim
Target sequence (P25094 whole entry, looked up): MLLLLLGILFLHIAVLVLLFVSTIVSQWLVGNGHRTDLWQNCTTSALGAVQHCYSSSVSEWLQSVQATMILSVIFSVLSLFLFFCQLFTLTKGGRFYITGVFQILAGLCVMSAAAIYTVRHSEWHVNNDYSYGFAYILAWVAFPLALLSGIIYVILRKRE
* = called active by the depositor; i = inactive; ? = inconclusive; . = not tested or not shown. Unless noted, the call rests on the fitted dose curve; in most records, active means well fitted curve in the direction sought with a large enough effect; inconclusive means small, poorly fitted or top-dose-only effect, or another doubt; inactive means no such curve, though single readings can be large; an effect the other way counts as inactive or inconclusive.

SMILES | mTORC1 inh | SKOV3 invasion | p53null 39C kill | S16 viability | PMP22 txn prim | p53null 32C tox | NLuc sat counter | NLuc Km counter | FLuc ctr PMP22 | S16 F2sN tox cnf | PMP22 txn conf | others
O=C(NC1CCN(Cc2ccccc2)CC1)c1ccc(Cn2c(=O)c3ccccc3n(Cc3ccc(Cl)cc3)c2=O)cc1 | -3.0% | -9.5% | -10.3% | 4.7% | 12.1µM* | 9.5% | -7.2% | -0.2% | 8.3% | 12.2µM* | 10.9µM*
COc1c(Cl)cc2c([nH]c3cnccc32)c1NC(=O)c1cccnc1C | . | -0.8% | . | . | . | . | . | . | . | . | .
COc1ccc2c(c1)Cc1sc(NC(=O)c3cccc(C)c3)nc1-2 | 0.6% | -10.1% | -1.1% | 0.8% | -26.5% | 13.7% | . | . | . | . | .
Nc1ccccc1NC(=O)c1ccc(CNc2nccc(-c3cccnc3)n2)cc1 | . | 30.1% | . | . | . | . | . | . | . | . | .
COc1ccc(-n2nc3c(N4CCCC(C(=O)NCCc5ccccc5C)C4)nnc(C)c3c2C)cc1 (configuration not stated) | -5.2% | -24.2% | -6.5% | ? | 17.9µM* | -5.6% | ? | -2.2% | 10.2% | ? | ?
CCOC(=O)c1ccc(NC(=O)CSc2c3c(nc4cc(Cl)ccc24)CCCC3)cc1 | 2.0% | 27.5% | -10.9% | 9.9% | ? | 0.3% | . | . | . | . | .
CCc1nn2c(=O)cc(COC(=O)c3ccccc3NC(=O)COc3ccccc3C)nc2s1 | 0.0% | -37.7% | 13.9% | 40.2% | -28.7% | -4.0% | . | . | . | . | .
O=C(N/N=C/c1cccs1)c1ccc(NC(=O)c2ccccc2Cl)cc1 | . | . | 35.8% | . | . | . | . | . | . | . | .
Cc1ccc(OCC(=O)Nc2ccc3[nH]c(=O)sc3c2)cc1 | -9.7% | 6.5% | -15.7% | 15.0% | 15µM* | 1.1% | -13.3% | -13.9% | -16.2% | 19.9% | ?
Cc1ccc(-c2cnc(C3CC3)o2)cc1S(=O)(=O)Nc1cccc(C#N)c1 | 0.0% | -22.1% | 4.0% | ? | ? | -14.5% | . | . | . | . | .
COc1cccc(NS(=O)(=O)c2cc(-c3cnc(C4CC4)o3)ccc2C)c1 | -9.7% | i | ? | ? | 8.53µM* | -13.4% | ? | 15.3µM* | 6.8% | -6.7% | 2.89µM*
COc1ccc(C)cc1NS(=O)(=O)c1ccc(-c2cnc(C3CC3)o2)cc1 | -0.2% | i | ? | ? | 5.55µM* | 5.5% | -9.3% | ? | -0.9% | -25.7% | ? | PMP22 prot conf=?
CCn1c(-c2nonc2N)nc2cncc(CNC3CCNCC3)c21 | . | -21.2% | . | . | . | . | . | . | . | . | .
O=C(CSc1c2c(nc3ccc(Cl)cc13)CCCC2)NCc1ccccc1Cl | -2.0% | i | ? | 22.4µM* | 11.2µM* | 15.3% | ? | ? | -0.8% | 26.8% | ?
O=C1CC(c2ccccc2)Cc2[nH]c(=O)c(-c3nc(-c4ccc(Cl)c(Cl)c4)cs3)cc21 (configuration not stated) | -1.6% | -6.1% | -9.6% | ? | -7.5% | 19.8% | . | . | . | . | .
COc1cc2nccc(Oc3ccc(NC(=O)C4(C(=O)Nc5ccc(F)cc5)CC4)cc3)c2cc1OC | . | -5.8% | . | . | . | . | . | . | . | . | .
CCOC(=O)c1ccccc1NC(=O)c1nn(C)c2c1COc1ccccc1-2 | -17.5% | -6.0% | 43.3% | 9.0% | 16.8µM* | 25.7% | -7.2% | 2.0% | -13.7% | -7.8% | 18.3µM*
Cc1ccc(CNC(=O)CSc2c3c(nc4ccc(Cl)cc24)CCCC3)cc1 | -11.1% | i | -11.6% | 1.3% | 10µM* | 2.3% | -13.3% | ? | -4.7% | 5.2% | -16.5%
CC(=O)Nc1cccc(-c2nnc(SCC(=O)c3cc([N+](=O)[O-])ccc3Cl)o2)c1 | ? | 8.0% | ? | -1.2% | 14.1µM* | 10.3% | 12.2µM* | 7.69µM* | ? | ? | 18.3µM*
COc1ccc(-c2nc3c(C#N)c[nH]n3c2NC2CCCC2)cc1 | 0.2% | 1.2% | -9.8% | 22.4µM* | 15µM* | -7.3% | ? | ? | -16.2% | 12.2% | ?
CCOC(=O)c1c(C)c(-c2ccccc2)n(CC(=O)Nc2cc(C)ccc2OC)c1C | -0.1% | -6.5% | -1.3% | -2.5% | 9.46µM* | 1.1% | -4.3% | 3.6% | -3.7% | -8.7% | ?
COc1ccc(CCNC(=O)c2ccc(Cn3c(=O)c4ccccc4n(Cc4cccc(F)c4)c3=O)cc2)cc1OC | 3.9% | i | ? | -7.9% | ? | 6.1% | . | . | . | . | .
